According to PubChem BioAssay:
Activity calls are given as the source filed them. Unless noted, how the calls were made is not given here.

Key:
[1] = anti-His antibody binders, primary screen, artefact control for SMM control protein annotation, biochemical, small-molecule microarray, 635 nm fluorescence (AID 1128); settings: anti-His Alexa647 antibody binding, higher = more signal;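 further: score merges feature fluorescence with signal-to-noise for each printed compound spot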
[2] = test system: Human papillomavirus type 1a E7 protein (residues 1-88); test: HPV1a E7 small-molecule binders, primary screen, biochemical, small-molecule microarray, residues 1-88, 635 nm (AID 1129); settings: small-molecule microarray binding, fluorescence 635 nm; higher = more signal
[3] = target: Focal adhesion kinase 1 (Homo sapiens) (UniProt Q05397); test: small-molecule microarray binders of FAK, primary screen, biochemical, 635/667 nm fluorescence, BSA, DTT (AID 1130); settings: PTK2 binding, 635 nm fluorescence, higher = more signal;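 further: composite of spot emission at 667 nm and signal to noise over triplicate slides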
Sequence of Focal adhesion kinase 1 (Homo sapiens) (Q05397 whole entry, looked up): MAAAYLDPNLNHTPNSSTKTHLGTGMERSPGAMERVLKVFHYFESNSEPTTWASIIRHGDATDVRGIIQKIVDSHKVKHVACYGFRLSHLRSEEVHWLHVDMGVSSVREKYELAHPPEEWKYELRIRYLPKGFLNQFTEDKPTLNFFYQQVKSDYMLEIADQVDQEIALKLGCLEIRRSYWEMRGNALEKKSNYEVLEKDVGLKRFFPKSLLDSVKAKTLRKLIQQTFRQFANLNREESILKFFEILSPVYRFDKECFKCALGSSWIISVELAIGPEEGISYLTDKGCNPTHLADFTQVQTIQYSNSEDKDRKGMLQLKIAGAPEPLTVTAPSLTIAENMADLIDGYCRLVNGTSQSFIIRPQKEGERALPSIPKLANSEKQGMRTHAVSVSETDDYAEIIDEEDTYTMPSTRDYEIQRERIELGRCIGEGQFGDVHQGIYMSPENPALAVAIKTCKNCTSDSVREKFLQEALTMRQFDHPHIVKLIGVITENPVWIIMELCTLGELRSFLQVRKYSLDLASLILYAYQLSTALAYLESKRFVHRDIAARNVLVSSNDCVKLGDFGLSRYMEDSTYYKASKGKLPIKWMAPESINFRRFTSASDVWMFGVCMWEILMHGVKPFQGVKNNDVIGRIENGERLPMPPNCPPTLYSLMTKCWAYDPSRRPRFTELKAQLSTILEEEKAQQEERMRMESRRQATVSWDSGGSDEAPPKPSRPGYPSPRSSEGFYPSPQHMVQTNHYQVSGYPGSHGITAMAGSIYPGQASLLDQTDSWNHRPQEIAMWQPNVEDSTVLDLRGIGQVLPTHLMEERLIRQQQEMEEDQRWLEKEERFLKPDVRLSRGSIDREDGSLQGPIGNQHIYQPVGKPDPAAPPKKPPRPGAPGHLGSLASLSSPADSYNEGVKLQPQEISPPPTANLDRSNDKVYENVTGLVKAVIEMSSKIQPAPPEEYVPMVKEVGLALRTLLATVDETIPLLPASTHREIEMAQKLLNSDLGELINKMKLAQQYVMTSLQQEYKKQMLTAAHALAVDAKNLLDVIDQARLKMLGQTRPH

[4] = test system: Fibrinogen (Alexa647-labelled); test: fibrinogen binders on compound microarrays, profiling panel, artefact control for SMM control-protein annotation, biochemical, small-molecule microarray, 635/667 nm fluorescence (AID 1131); settings: fibrinogen-A647 binding fluorescence, higher = more signal;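 further: z-score merges 667 nm fluorescence with per-spot signal-to-noise over triplicate slides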
[5] = target: Follistatin (Homo sapiens) (UniProt P19883); test: follistatin binders on small-molecule microarrays, primary screen, biochemical, small-molecule microarray, 635/667 nm fluorescence (AID 1132); settings: FST binding, 635 nm fluorescence, higher = more signal
Sequence of Follistatin (Homo sapiens) (P19883 whole entry, looked up): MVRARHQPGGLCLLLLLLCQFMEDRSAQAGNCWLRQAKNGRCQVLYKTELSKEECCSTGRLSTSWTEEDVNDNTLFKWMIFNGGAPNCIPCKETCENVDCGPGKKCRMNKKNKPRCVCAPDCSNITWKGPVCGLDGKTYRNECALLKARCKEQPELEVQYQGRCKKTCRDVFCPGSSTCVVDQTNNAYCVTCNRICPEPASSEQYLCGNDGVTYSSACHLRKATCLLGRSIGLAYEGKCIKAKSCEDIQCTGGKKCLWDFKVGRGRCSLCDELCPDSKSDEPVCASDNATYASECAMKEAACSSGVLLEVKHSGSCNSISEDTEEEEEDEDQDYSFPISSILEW

[6] = target: Fibroblast growth factor 2 (Homo sapiens) (UniProt P09038); test: FGF2 binders on small-molecule microarrays, primary screen, biochemical, small-molecule microarray, 635/667 nm fluorescence (AID 1133); settings: small-molecule microarray binding, FGF2, fluorescence 635/667; higher = more signal
Sequence of Fibroblast growth factor 2 (Homo sapiens) (P09038 whole entry, looked up): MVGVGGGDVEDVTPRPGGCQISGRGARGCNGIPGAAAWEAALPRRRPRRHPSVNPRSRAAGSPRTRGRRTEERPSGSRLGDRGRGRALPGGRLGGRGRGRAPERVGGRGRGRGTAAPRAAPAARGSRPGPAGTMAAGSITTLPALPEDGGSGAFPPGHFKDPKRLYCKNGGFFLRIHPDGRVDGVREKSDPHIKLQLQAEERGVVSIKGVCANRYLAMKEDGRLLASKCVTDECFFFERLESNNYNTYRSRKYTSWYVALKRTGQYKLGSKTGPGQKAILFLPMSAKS

[7] = mitochondrial membrane potential change in A549 cells, profiling panel, cell-based, JC-1 fluorescence, basal, 24 h, 100 nL (AID 1138); settings: higher = more signal;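 further: A549 lung adenocarcinoma cells under basal conditions with no added stimulus; test concentration not given here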
Lefty1 = Lefty1 binders on small-molecule microarrays, primary screen, biochemical, small-molecule microarray, 635/667 nm fluorescence (AID 1139); settings: small-molecule microarray binding, fluorescence 635/667; higher = more signal
[8] = test system: wheat germ agglutinin (Triticum aestivum), Alexa647-labelled; test: wheat germ agglutinin binders on compound microarrays, profiling panel, artefact control for SMM control-protein annotation, biochemical, small-molecule microarray, 635/667 nm fluorescence (AID 1140); settings: WGA-A647 binding, 635 nm fluorescence, higher = more signal;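 further: score merges 667 nm feature emission with signal to noise over triplicate slides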
[9] = target: Luciferin 4-monooxygenase (Photinus pyralis) (UniProt P08659); test: firefly luciferase enzyme inhibitors, primary screen, biochemical, luminescence, purified enzyme, 2006 set (AID 1141); settings: SteadyGlo luminescence, 30 min, higher = more signal, called active from +8 up or from −8 down;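 further: cell-free assay with purified firefly luciferase at 100 ng per well in PBS; test concentration not given here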
Sequence of Luciferin 4-monooxygenase (Photinus pyralis) (P08659 whole entry, looked up): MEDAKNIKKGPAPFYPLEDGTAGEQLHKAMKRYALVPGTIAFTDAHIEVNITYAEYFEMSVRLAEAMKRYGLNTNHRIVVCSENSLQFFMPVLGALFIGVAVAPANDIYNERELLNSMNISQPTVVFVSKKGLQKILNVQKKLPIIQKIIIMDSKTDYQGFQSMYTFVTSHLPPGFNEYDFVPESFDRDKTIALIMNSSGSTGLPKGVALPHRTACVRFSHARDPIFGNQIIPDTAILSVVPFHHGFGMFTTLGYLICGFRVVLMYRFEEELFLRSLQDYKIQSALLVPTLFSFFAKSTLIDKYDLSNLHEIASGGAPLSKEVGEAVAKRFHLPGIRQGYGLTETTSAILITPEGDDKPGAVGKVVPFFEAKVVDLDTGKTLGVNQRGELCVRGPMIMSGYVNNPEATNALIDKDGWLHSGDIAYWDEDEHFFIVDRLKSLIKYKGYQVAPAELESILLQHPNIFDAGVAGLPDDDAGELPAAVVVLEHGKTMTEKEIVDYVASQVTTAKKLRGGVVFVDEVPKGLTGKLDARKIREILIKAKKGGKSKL

[10] = test system: Wnt5a (protein binding on small-molecule microarray); test: Wnt5a binders on small-molecule microarray, primary screen, biophysical, 635/667 nm fluorescence (AID 1142); settings: 635 nm fluorescence, higher = more signal;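 further: fluorescence read at 667 nm with signal to noise per printed feature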
[11] = cell viability in Huh7 cells, primary screen, cytotoxicity control for HCV replication inhibitor project, CellTiter-Glo luminescence, basal, 48 h (AID 1143); settings: Huh7 HCV replicon, higher = more signal, called active from +8 up or from −8 down;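 further: Huh7 hepatoma cells carrying a hepatitis C replication reporter with no stimulus; test concentration not given here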
[12] = P. aeruginosa biofilm formation inhibitors, primary screen, PAO1 strain, BacTiter-Glo luminescence, LB-PBS (AID 1144); settings: 12 h, higher = more signal
[13] = CREB reporter modulators without forskolin, primary screen, cell-based, PC12, CRE-LacZ reporter, unstimulated (AID 1145); settings: no forskolin, luminescence, 4.5 h, higher = more signal, called active from +8 up or from −8 down
[14] = CREB reporter modulators under forskolin, primary screen, cell-based, PC12, CRE-LacZ reporter, forskolin-stimulated (AID 1146); settings: luminescence, 4.5 h, higher = more signal, called active from +8 up or from −8 down;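 further: PC12 cells with 6xCRE LacZ reporter stimulated by forskolin 10 µM; beta-galactosidase reporter signal reflecting CREB driven transcription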
[15] = target: Streptavidin (Streptomyces avidinii) (UniProt P22629); test: streptavidin binders on small-molecule microarray, primary screen, artefact control for SMM compound annotation, biophysical, 635/667 nm fluorescence (AID 1147); settings: streptavidin binding, higher = more signal;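 further: signal reflects streptavidin binding to arrayed compounds as a control protein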
Sequence of Streptavidin (Streptomyces avidinii) (P22629 whole entry, looked up): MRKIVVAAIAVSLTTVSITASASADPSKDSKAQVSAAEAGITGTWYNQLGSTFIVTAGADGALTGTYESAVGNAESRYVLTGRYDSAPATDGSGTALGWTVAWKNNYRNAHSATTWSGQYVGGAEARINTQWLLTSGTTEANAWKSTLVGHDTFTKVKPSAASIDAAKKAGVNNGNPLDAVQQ

[16] = small-molecule binders of probe aInhba, primary screen, biochemical, small-molecule microarray, 635/667 nm fluorescence (AID 1148); settings: higher = more signal;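 further: score merges 667nm spot fluorescence with signal-to-noise for antibody binding to printed compounds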
Torsin-1A (Homo sapiens) [17] = target: Torsin-1A (Homo sapiens) (UniProt O14656); test: torsin A binders from cell lysate, primary screen, small-molecule microarray, wild-type, 635/667 nm (AID 1149); settings: COS7 hTOR1A-WT lysate, 635 nm fluorescence, higher = more signal
Sequence of Torsin-1A (Homo sapiens) (O14656 whole entry, looked up): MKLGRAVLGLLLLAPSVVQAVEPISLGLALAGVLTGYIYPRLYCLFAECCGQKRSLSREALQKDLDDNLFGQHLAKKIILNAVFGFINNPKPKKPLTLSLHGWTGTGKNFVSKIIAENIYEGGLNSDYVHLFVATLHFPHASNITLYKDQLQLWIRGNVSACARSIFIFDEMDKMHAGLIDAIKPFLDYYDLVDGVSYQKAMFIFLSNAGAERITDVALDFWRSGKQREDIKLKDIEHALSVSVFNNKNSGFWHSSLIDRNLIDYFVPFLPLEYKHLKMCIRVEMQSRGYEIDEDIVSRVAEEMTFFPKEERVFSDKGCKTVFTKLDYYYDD

Torsin-1A (Homo sapiens) [18] = target: Torsin-1A (Homo sapiens) (UniProt O14656); test: small-molecule binders of mutant TOR1A in lysate, primary screen, cell lysate, small-molecule microarray, COS7 lysate, 635/667 nm fluorescence (AID 1150); settings: COS7 hTOR1A mutant lysate, 635 nm fluorescence, higher = more signal;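 further: score pools 667 nm emission and signal to noise measuring lysate protein binding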
[19] = test system: Sonic hedgehog protein (Shh); test: small-molecule binders of Shh protein, primary screen, biochemical, small-molecule microarray, 635/667 nm fluorescence (AID 1151); settings: small-molecule microarray binding, 635 nm fluorescence; higher = more signal;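 further: Shh protein binding to compounds spotted on small-molecule microarray slides; score combines spot fluorescence intensity with signal-to-noise across triplicate slides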

Compound | composite z-score [1] | composite z-score [2] | composite z-score [3] | composite z-score [4] | composite z-score [5] | composite z-score [6] | z-score [7] | composite z-score (Lefty1) | composite z-score [8] | z-score [9] | composite z-score [10] | z-score [11] | z-score [12] | z-score [13] | z-score [14] | composite z-score [15] | composite z-score [16] | composite z-score (Torsin-1A (Homo sapiens) [17]) | composite z-score (Torsin-1A (Homo sapiens) [18]) | composite z-score [19]
CN1C(=O)C2C=CC(C(O)c3ccc(F)cc3)N(N3CCCCC3)C2C1=O (stereo not given) | 2.59 | 0.978 | 1.34 | 0.167 | 0.0756 | -0.627 | -0.0964 | -1.21 | 1.38 | 0.0216 (inactive) | 0.442 | 1 (inactive) | -0.273 (inactive) | 1.01 (inactive) | -0.523 (inactive) | 0.428 | 0.838 | 0.759 | 0.531 | -0.846
[N-]=[N+]=NCc1ccccc1[C@H]1OC(c2ccc(OCCCO)cc2)=N[C@@]1(Cc1ccccc1)C(N)=O | 1.85 | 1.24 | 0.5 | 1.04 | 0.405 | -0.135 | 2.44 | -0.572 | 1.37 | -1.89 (inactive) | 0.765 | -1.18 (inactive) | -0.293 (inactive) | 0.479 (inactive) | -1.43 (inactive) | 2.31 | 0.278 | 0.217 | 0.65 | -1.13
COc1cc2c(cc1OC)CN(C(=O)[C@@H]1[C@H]3C(=O)O[C@H](c4ccccc4)[C@H](c4ccccc4)N3[C@H](c3ccc(O)cc3)[C@@]13C(=O)Nc1ccc(C#CCNC(N)=O)cc13)CC2 | 0.474 | 0.69 | 0.484 | 0.43 | 1.29 | 0.302 | -0.876 | 0.837 | 0.607 | 0.696 (inactive) | 0.147 | 0.311 (inactive) | 0.347 (inactive) | 0.182 (inactive) | 0.445 (inactive) | 0.239 | -0.101 | -0.0899 | -0.0351 | 0.946
